Data: PubChem BioAssay (NCATS)
Values joined by “and” are separate entries in the source; they are usually repeats but may differ in a detail not shown here. Equal values may be shown once. Records with an inconclusive call do not appear. Active and inactive are the calls of the source. Calls follow the shape of the dose curve; as a rule, active = well fitted curve in the direction sought with a large enough effect; inconclusive = small, poorly fitted or top-dose-only effect, or another doubt; inactive = no such curve, though single readings can be large; an effect the other way counts as inactive or inconclusive.

Key:
[1] = qHTS Assay for Identifying Gametocytocidal Compounds (AID 743244);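 also: % is scaled to controls: 0 for no effect and ±100 for the full control effect; actives lower the fluorescent signal which means gametocytes are killed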; conditions: P. falciparum 3D7 stage III-V gametocytes, alamarBlue, 72 h; max response: active compounds read low
Procedure, shortened: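 Compounds are pinned into medium, gametocytes (stage III–V, 3D7, 20,000 cells/well) added, and plates held 72 h at 37 °C in 5% CO2. AlamarBlue follows for 24 h before fluorescence reading.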

[2] = qHTS for compounds that reverse cellular toxicity of Amyloid beta (A-beta) peptide in yeast: LOPAC Validation Assay (AID 720559);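 also: plate controls were DMSO for no effect and equimolar ferric chloride plus clioquinol rescue for full effect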
Procedure, shortened: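 Medium dispensed, compounds pinned, A-beta yeast suspension added; plates held at 30 C for 48 hr; absorbance measured at 600 nm to gauge growth; values scaled between DMSO and FeCl3/clioquinol (equimolar) controls.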

[3] = qHTS for Activators of Parkin Expression: LOPAC Validation Assay (NLuc Reporter) (AID 720572)
Procedure, shortened: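 Parkin promoter-driven FLuc/NLuc neuronal reporter cells; 24 h plating, 7-pt dose response, 24 h at 37 C/5% CO2; FLuc then NanoLuc reagent, 10 min each, luminescence; DMSO/positive control normalized.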

[4] = qHTS for Activators of Parkin Expression: LOPAC Validation Assay (FLuc Reporter) (AID 720573)
Procedure, shortened: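 Cells seeded, 24 h; compounds pinned, 7-pt dose response; 24 h at 37 C/5% CO2; volume reduced; FLuc reagent 10 min RT; luminescence read. Normalization: DMSO = 0, positive control = 100%.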

[5] = target: T1, Hexokinase-4 (Homo sapiens) + Glucokinase regulatory protein (Homo sapiens) (UniProt P35557+Q14397); assay: qHTS assay for inhibitors of recombinant human GCK-GKRP interaction: Diaphorase-coupled assay (AID 743205)
Procedure, shortened: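 25 mM Hepes pH 7.6, 5 mM glucose, 0.4 mM ATP, 4 U/ml G6PDH; 10 nM each GST-GCK/FLAG-GKRP. Kinetic fluorescence read, 1/min × 30 min. Normalized: DMSO ± enzyme = max/min.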

[6] = target: T1, Hexokinase-4 (Homo sapiens) + Glucokinase regulatory protein (Homo sapiens); assay: qHTS assay for inhibitors of recombinant human GCK-GKRP interaction: ADP-Glo assay (AID 743206);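 also: plate controls were DMSO plus enzyme for no effect and no enzyme for full effect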
Procedure, shortened: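 GST-GCK and FLAG-GKRP (15 nM each in the dispensed mix, with 2 uM S6P) react with 0.4 mM ATP and 5 mM glucose (final) in Hepes pH 7.6 for 60 min at room temperature. ADP is measured by ADP-Glo luminescence.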

[7] = target: T1, Hexokinase-4 (Homo sapiens) + Glucokinase regulatory protein (Homo sapiens); assay: qHTS assay for inhibitors of recombinant human GCK-GKRP interaction: HTRF assay (AID 743207);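 also: 0% = DMSO with GCK present and -100% = DMSO wells lacking GCK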
Procedure, shortened: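 5 nM GST-GCK + 5 nM FLAG-GKRP + 2 uM S6P, pH 7.1 buffer (25 mM Hepes, 2 mM MgCl2, 25 mM KCl, 1 mM DTT, Tween/BSA); pin-transferred cpd; anti-FLAG XL665/anti-GST K; 60 min RT; HTRF.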

Measured: max response

T1 sequence (P35557 whole entry, looked up): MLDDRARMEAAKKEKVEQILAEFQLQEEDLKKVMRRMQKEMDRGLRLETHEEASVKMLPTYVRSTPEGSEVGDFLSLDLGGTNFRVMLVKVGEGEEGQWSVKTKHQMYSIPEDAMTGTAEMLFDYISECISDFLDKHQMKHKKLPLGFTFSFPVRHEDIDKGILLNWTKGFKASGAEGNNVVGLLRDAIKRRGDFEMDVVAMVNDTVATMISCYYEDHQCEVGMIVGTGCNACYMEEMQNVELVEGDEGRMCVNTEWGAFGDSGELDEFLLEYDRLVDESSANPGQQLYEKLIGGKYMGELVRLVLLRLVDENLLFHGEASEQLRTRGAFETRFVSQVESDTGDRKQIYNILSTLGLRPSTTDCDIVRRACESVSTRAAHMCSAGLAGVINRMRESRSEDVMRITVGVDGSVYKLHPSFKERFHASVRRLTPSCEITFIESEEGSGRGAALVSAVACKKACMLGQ
T1 sequence (Q14397 whole entry, looked up): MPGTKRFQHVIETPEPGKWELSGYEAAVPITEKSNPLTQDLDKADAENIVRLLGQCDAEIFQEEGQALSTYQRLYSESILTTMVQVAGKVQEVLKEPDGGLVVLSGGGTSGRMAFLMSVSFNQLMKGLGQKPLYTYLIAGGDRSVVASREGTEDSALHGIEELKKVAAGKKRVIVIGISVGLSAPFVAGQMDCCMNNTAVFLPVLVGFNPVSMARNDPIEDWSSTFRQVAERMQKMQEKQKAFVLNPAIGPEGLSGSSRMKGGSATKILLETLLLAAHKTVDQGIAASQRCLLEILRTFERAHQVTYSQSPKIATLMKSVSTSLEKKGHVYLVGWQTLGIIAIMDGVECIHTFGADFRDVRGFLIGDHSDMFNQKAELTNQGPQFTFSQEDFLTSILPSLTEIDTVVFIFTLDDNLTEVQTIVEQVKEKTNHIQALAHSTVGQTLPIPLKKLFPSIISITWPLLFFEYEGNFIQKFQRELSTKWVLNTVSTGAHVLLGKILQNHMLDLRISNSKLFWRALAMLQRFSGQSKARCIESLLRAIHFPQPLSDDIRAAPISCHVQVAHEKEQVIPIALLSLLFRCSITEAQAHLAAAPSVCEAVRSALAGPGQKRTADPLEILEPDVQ

NCCC(O)(P(=O)(O)O)P(=O)(O)O
inactive: [1] 1.74%

COC(=O)[C@H]1[C@H]2C[C@H]3c4[nH]c5ccccc5c4CCN3C[C@H]2CC[C@@H]1O
inactive: [2] | [3] | [4] | [5] | [6] | [7] | [1] 13.2% and 17.2%

CC(=O)OCC(=O)[C@@]12OC(C)(C)O[C@@H]1C[C@H]1[C@@H]3C[C@H](F)C4=CC(=O)C=C[C@]4(C)[C@@]3(F)[C@@H](O)C[C@@]12C
inactive: [1] 1.24%

O=c1[nH]c(=O)n([C@H]2CCCO2)cc1F
inactive: [1] -0.456%

CC(=O)O[C@H]1C[C@@H]2CC[C@@H]3[C@H](CC[C@@]4(C)[C@H]3C[C@H]([N+]3(C)CCCCC3)[C@@H]4OC(C)=O)[C@@]2(C)C[C@@H]1[N+]1(C)CCCCC1
inactive: [2] | [3] | [4] | [5] | [6] | [7] | [1] -9.72% and 10.5%

N[C@H](CO)C(=O)O
inactive: [2] | [3] | [4] | [5] | [6] | [7] | [1] 0.963% and 16.2%

CC1(C)CCC(NC(=O)[C@@H](N)CCC(=O)O)CC1
inactive: [2] | [3] | [4] | [5] | [6] | [7] | [1] -7.5% and 17.9%

CCC(NC(C)C)C(O)c1ccc(O)c(O)c1 (stereo not drawn)
inactive: [2] | [3] | [4] | [5] | [6] | [7] | [1] -4.31%

CC[C@H](C)C(=O)O[C@H]1CCC=C2C=C[C@H](C)[C@H](CC[C@@H]3C[C@@H](O)CC(=O)O3)[C@H]21
inactive: [2] | [5] | [6] | [7] | [1] 15.8% and 37.7%
